# From article PMC11006913
# Numbering of substitutions follows the chain as printed.
# Legend:
# Experiment in all cases: PBM; 200 nM protein, PBS
# Conditions in all cases: dsDNA, one strand shown
# [1] = target: HOXD13 (Homo sapiens, UniProt P35453 263-343)
# [2] = target: HOXD13 (Homo sapiens, UniProt P35453 263-343, T313A)
# [3] = target: HOXA4 (Homo sapiens, UniProt Q00056 201-287)
# [4] = target: VAX1 (Homo sapiens, UniProt Q5SQQ9 86-172)
# [5] = target: VAX1 (Homo sapiens, UniProt Q5SQQ9 86-172, T142I)
# [6] = target: VAX1 (Homo sapiens, UniProt Q5SQQ9 86-172, K157R)
# [7] = target: T1, PAX4 (Homo sapiens, UniProt O43316 9-242, F177V)
# T1 sequence: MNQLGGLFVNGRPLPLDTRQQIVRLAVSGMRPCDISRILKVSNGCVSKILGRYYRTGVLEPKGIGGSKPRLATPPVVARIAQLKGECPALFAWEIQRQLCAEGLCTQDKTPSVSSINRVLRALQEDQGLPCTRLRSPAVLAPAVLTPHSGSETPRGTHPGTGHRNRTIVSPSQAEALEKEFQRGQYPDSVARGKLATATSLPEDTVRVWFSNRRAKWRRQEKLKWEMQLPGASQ
# [8] = target: CRX (Homo sapiens, UniProt O43186 26-111, R41L)
# [9] = target: HOXA4 (Homo sapiens, UniProt Q00056 201-287, W262F)
# [10] = target: T2, NKX2-6 (Homo sapiens, UniProt A6NCS4 118-204, F151L)
# T2 sequence: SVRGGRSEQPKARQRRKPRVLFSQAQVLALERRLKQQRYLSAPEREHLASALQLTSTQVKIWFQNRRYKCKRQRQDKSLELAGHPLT
# [11] = target: T3, PAX4 (Homo sapiens, UniProt O43316 9-242, F177Y)
# T3 sequence: T1 sequence with V169Y
# [12] = target: T4, PAX4 (Homo sapiens, UniProt O43316 9-242, R227W)
# T4 sequence: T1 sequence with V169F, R219W
# [13] = target: HOXC10 (Homo sapiens, UniProt Q9NYD6 254-340, K271E)
# HOXC10, sequence (Q9NYD6 254-340 K271E): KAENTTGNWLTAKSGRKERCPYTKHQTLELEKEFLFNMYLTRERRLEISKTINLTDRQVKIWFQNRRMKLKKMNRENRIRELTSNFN
# HOXA4 (Homo sapiens, UniProt Q00056 201-287), sequence (Q00056 201-287): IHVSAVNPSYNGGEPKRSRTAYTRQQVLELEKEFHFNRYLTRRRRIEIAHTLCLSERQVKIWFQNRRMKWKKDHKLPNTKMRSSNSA
# HOXD13 (Homo sapiens, UniProt P35453 263-343), sequence (P35453 263-343): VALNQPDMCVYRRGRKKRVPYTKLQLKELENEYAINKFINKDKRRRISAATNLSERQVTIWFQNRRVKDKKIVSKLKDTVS
# HOXD13 (Homo sapiens, UniProt P35453 263-343, T313A), sequence (P35453 263-343 T313A): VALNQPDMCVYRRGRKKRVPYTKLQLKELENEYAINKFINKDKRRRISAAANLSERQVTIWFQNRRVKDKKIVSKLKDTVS
# VAX1 (Homo sapiens, UniProt Q5SQQ9 86-172, K157R), sequence (Q5SQQ9 86-172 K157R): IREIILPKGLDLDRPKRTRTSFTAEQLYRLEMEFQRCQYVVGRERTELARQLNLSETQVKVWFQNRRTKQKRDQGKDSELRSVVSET
# VAX1 (Homo sapiens, UniProt Q5SQQ9 86-172, T142I), sequence (Q5SQQ9 86-172 T142I): as the sequence (Q5SQQ9 86-172 K157R) above, with T57I, R72K counted along it
# VAX1 (Homo sapiens, UniProt Q5SQQ9 86-172), sequence (Q5SQQ9 86-172): as the sequence (Q5SQQ9 86-172 K157R) above, with R72K counted along it
# HOXA4 (Homo sapiens, UniProt Q00056 201-287, W262F), sequence (Q00056 201-287 W262F): as the sequence (Q00056 201-287) above, with W62F counted along it
# CRX, sequence (O43186 26-111 R41L): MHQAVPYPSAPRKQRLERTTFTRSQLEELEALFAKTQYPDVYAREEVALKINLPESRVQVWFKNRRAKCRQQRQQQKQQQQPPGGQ
sequence,measurement,setting,value
ATAAACGA,binding signal,[1],"11.4 upbm affinity estimate (log intensity, higher = more binding, comparable within an allelic series)"
same,binding signal,[2],"11.2 upbm affinity estimate (log intensity, higher = more binding, comparable within an allelic series)"
CTTAGTTA,binding signal,[3],"11 upbm affinity estimate (log intensity, higher = more binding, comparable within an allelic series)"
ATCGTAAC,binding signal,[1],"11 upbm affinity estimate (log intensity, higher = more binding, comparable within an allelic series)"
same,binding signal,[2],"10.9 upbm affinity estimate (log intensity, higher = more binding, comparable within an allelic series)"
ATTTCTTA,binding signal,[3],"11.1 upbm affinity estimate (log intensity, higher = more binding, comparable within an allelic series)"
AAGTTATT,binding signal,[1],"10.9 upbm affinity estimate (log intensity, higher = more binding, comparable within an allelic series)"
same,binding signal,[4],"10.1 upbm affinity estimate (log intensity, higher = more binding, comparable within an allelic series)"
same,binding signal,[2],"10.8 upbm affinity estimate (log intensity, higher = more binding, comparable within an allelic series)"
same,binding signal,[5],"9.9 upbm affinity estimate (log intensity, higher = more binding, comparable within an allelic series)"
same,binding signal,[6],"9.7 upbm affinity estimate (log intensity, higher = more binding, comparable within an allelic series)"
ATATAATC,binding signal,[7],"10.6 upbm affinity estimate (log intensity, higher = more binding, comparable within an allelic series)"
same,binding signal,[4],"10.1 upbm affinity estimate (log intensity, higher = more binding, comparable within an allelic series)"
same,binding signal,[5],"10.1 upbm affinity estimate (log intensity, higher = more binding, comparable within an allelic series)"
same,binding signal,[8],"12.3 upbm affinity estimate (log intensity, higher = more binding, comparable within an allelic series)"
same,binding signal,[6],"9.94 upbm affinity estimate (log intensity, higher = more binding, comparable within an allelic series)"
GATTTGAA,binding signal,[3],"10.8 upbm affinity estimate (log intensity, higher = more binding, comparable within an allelic series)"
TCCTTTAA,binding signal,[3],"11.1 upbm affinity estimate (log intensity, higher = more binding, comparable within an allelic series)"
ATCATGTC,binding signal,[3],"11 upbm affinity estimate (log intensity, higher = more binding, comparable within an allelic series)"
same,binding signal,[9],"10.3 upbm affinity estimate (log intensity, higher = more binding, comparable within an allelic series)"
AAGTGTTA,binding signal,[1],"10.7 upbm affinity estimate (log intensity, higher = more binding, comparable within an allelic series)"
same,binding signal,[10],"10.7 upbm affinity estimate (log intensity, higher = more binding, comparable within an allelic series)"
TAAATGAA,binding signal,[1],"10.9 upbm affinity estimate (log intensity, higher = more binding, comparable within an allelic series)"
same,binding signal,[2],"10.9 upbm affinity estimate (log intensity, higher = more binding, comparable within an allelic series)"
CTAATATA,binding signal,[7],"10.8 upbm affinity estimate (log intensity, higher = more binding, comparable within an allelic series)"
same,binding signal,[11],"10.9 upbm affinity estimate (log intensity, higher = more binding, comparable within an allelic series)"
same,binding signal,[12],"10.9 upbm affinity estimate (log intensity, higher = more binding, comparable within an allelic series)"
CATATGTA,binding signal,[3],"10.8 upbm affinity estimate (log intensity, higher = more binding, comparable within an allelic series)"
AGCAAATC,binding signal,[3],"10.9 upbm affinity estimate (log intensity, higher = more binding, comparable within an allelic series)"
AATATAGT,binding signal,[1],"11 upbm affinity estimate (log intensity, higher = more binding, comparable within an allelic series)"
same,binding signal,[2],"11.1 upbm affinity estimate (log intensity, higher = more binding, comparable within an allelic series)"
ATATTATG,binding signal,[7],"10.7 upbm affinity estimate (log intensity, higher = more binding, comparable within an allelic series)"
same,binding signal,[12],"10.9 upbm affinity estimate (log intensity, higher = more binding, comparable within an allelic series)"
TGATAAAA,binding signal,[1],"11.3 upbm affinity estimate (log intensity, higher = more binding, comparable within an allelic series)"
same,binding signal,[2],"11.2 upbm affinity estimate (log intensity, higher = more binding, comparable within an allelic series)"
AACATAAA,binding signal,[13],"11.3 upbm affinity estimate (log intensity, higher = more binding, comparable within an allelic series)"
AAGATAAC,binding signal,[3],"10.8 upbm affinity estimate (log intensity, higher = more binding, comparable within an allelic series)"
ATTATATG,binding signal,[7],"10.6 upbm affinity estimate (log intensity, higher = more binding, comparable within an allelic series)"
CGTTATTA,binding signal,[1],"11.2 upbm affinity estimate (log intensity, higher = more binding, comparable within an allelic series)"
same,binding signal,[2],"11.1 upbm affinity estimate (log intensity, higher = more binding, comparable within an allelic series)"
CTCGTTAC,binding signal,[1],"11.1 upbm affinity estimate (log intensity, higher = more binding, comparable within an allelic series)"
same,binding signal,[2],"10.9 upbm affinity estimate (log intensity, higher = more binding, comparable within an allelic series)"
ATATACAT,binding signal,[7],"10.6 upbm affinity estimate (log intensity, higher = more binding, comparable within an allelic series)"
CATAAATG,binding signal,[13],"11.2 upbm affinity estimate (log intensity, higher = more binding, comparable within an allelic series)"
CAAGATAA,binding signal,[3],"10.9 upbm affinity estimate (log intensity, higher = more binding, comparable within an allelic series)"
ATAATTCA,binding signal,[7],"10.7 upbm affinity estimate (log intensity, higher = more binding, comparable within an allelic series)"
same,binding signal,[11],"11.1 upbm affinity estimate (log intensity, higher = more binding, comparable within an allelic series)"
same,binding signal,[12],"10.9 upbm affinity estimate (log intensity, higher = more binding, comparable within an allelic series)"
ATAACGAC,binding signal,[1],"11 upbm affinity estimate (log intensity, higher = more binding, comparable within an allelic series)"
same,binding signal,[2],"10.8 upbm affinity estimate (log intensity, higher = more binding, comparable within an allelic series)"
AGTATACA,binding signal,[1],"10.6 upbm affinity estimate (log intensity, higher = more binding, comparable within an allelic series)"
same,binding signal,[2],"10.7 upbm affinity estimate (log intensity, higher = more binding, comparable within an allelic series)"
ATGATATA,binding signal,[7],"10.7 upbm affinity estimate (log intensity, higher = more binding, comparable within an allelic series)"
